# Experimental data published in PubChem BioAssay (NCATS).
# Inconclusive results are not listed. The source made the active and inactive calls. The call rests on the fitted dose curve; in most records, active means well fitted inhibition curve with a large enough effect; inconclusive means small, poorly fitted or top-dose-only effect; inactive means no such curve, though single readings can be large or run the other way.
# Assay: Primary qHTS for inhibitors of nuclear receptor binding SET domain protein 2 (NSD2) in an RCH-ACV wild type WT cells (2C) (AID 1645877); further: nearly all actives have a fitted effect of over 70% in size
# Details: RCH-ACV (leukaemia line) NSD2 WT (2C) viability, CellTiter-Glo, 72 h; series mostly up to 44.9 µM; activity change, negative = cell killing: at the top concentration
# On the % scale 0 is the no-effect control and ±100 the full control effect; potency means the concentration at half of the fitted maximal effect.
SMILES,"activity change, negative = cell killing",Potency,outcome
O=C(CCl)c1ccc(Cl)cc1Cl,-24.6% (inactive),–,–
CN1C(=O)CN=C(c2ccccc2)c2cc([N+](=O)[O-])ccc21,5.12% (inactive),–,–
CCc1cc(OC)c(C[C@H](C)N)cc1OC,–,44.9 µM (active),–
Clc1ccc(CSC(Cn2ccnc2)c2ccc(Cl)cc2Cl)cc1 (centres undefined),–,5.96 µM (active),–
CN1C(=O)CN=C(c2ccccc2)c2cc(Cl)ccc21,-4.23% (inactive),–,–
C[C@]12Cc3nonc3C[C@@H]1CC[C@@H]1[C@@H]2CC[C@@]2(C)[C@H]1CC[C@]2(C)O,–,21.1 µM (active),–
CC(C)NCC(O)c1ccc(N)c(C#N)c1 (centres undefined),6.09% (inactive),–,–
COc1cc(CC(C)N)c(OC)cc1Br (centres undefined),–,8.96 µM (active),–
C[C@H](N)[C@H](O)c1ccc(O)c(O)c1,-6.42% (inactive),–,–
C=CCN1CC[C@]23CCCC[C@H]2[C@H]1Cc1ccc(O)cc13,-14.2% (inactive),–,–
C[C@@H]1CC[C@H]2[C@@H](C)C(=O)O[C@@H]3O[C@@]4(C)CC[C@@H]1[C@]32OO4,–,5.25 µM (active),–
COc1cc(CC#N)cc(OC)c1OC,–,–,inactive
Oc1c(Br)cc(Br)cc1Br,-17.2% (inactive),–,–
CCCC[N+]1(C)[C@@H]2CC(OC(=O)[C@H](CO)c3ccccc3)C[C@H]1[C@@H]1O[C@@H]12 (some centres undefined),–,inactive,–
